# The source made the active and inactive calls. Unless noted, no rule for the calls is given here.
# Legend:
# [1] = compound effects on lung adenocarcinoma cell viability – A549, calcein-AM fluorescence, 48 h, basal, profiling panel (AID 1162); settings: higher = more signal; also: test concentration not given here
# [2] = compound effects on differentiated 3T3-L1 adipocyte viability – cell-based, 3T3-L1 adipocytes, calcein-AM fluorescence, 48 h, basal, profiling panel (AID 1163); settings: 3T3-L1 adipocytes viability, higher = more signal; also: test concentration not given here
# [3] = compound effects on hepatocellular carcinoma cell viability – HepG2, calcein-AM fluorescence, 48 h, basal, profiling panel (AID 1164); settings: higher = more signal; also: test concentration not given here
# [4] = compound effects on multiple myeloma cell viability – MM1S, calcein-AM fluorescence, 48 h, basal, profiling panel (AID 1165); settings: higher = more signal;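 also: viability of MM1S multiple myeloma cells under basal unstimulated conditions; test concentration not given here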
# [5] = calcein-AM signal in unstimulated myeloma cells – cell-based, calcein-AM fluorescence, 48 h, PK04 Diversity Set, profiling panel (AID 1166); settings: RPMI8226 myeloma viability, higher = more signal;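 also: cells grown under basal conditions without added stimulus; test concentration not given here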
# [6] = JC-1 mitochondrial signal, unstimulated HepG2 cells – cell-based, JC-1 fluorescence, 24 h, 100 nL compound, profiling panel (AID 1167); settings: HepG2 mitochondrial potential, higher = more signal; also: test concentration not given here
# [7] = JC-1 mitochondrial signal, unstimulated adipocytes – cell-based, JC-1 fluorescence, 3T3-L1 adipocytes, 24 h, 100 nL compound, profiling panel (AID 1168); settings: JC-1 mitochondrial fluorescence, higher = more signal, called active from +8 up or from −8 down; also: test concentration not given here
# [8] = JC-1 mitochondrial signal, unstimulated myeloma cells – cell-based, JC-1 fluorescence, RPMI8226, 24 h, 100 nL compound, profiling panel (AID 1169); settings: JC-1 mitochondrial potential fluorescence, higher = more signal; also: test concentration not given here
# [9] = JC-1 mitochondrial signal, unstimulated MM1S myeloma – cell-based, JC-1 fluorescence, 24 h, 100 nL compound, profiling panel (AID 1170); settings: MM1S mitochondrial potential, higher = more signal; also: test concentration not given here
# [10] = resazurin metabolic signal in A549 cells – cell-based, resazurin fluorescence, 24 h, PK04 Diversity Set, profiling panel (AID 1171); settings: A549 viability, higher = more signal, called active from +8 up or from −8 down; also: test concentration not given here
# [11] = resazurin metabolic signal in HepG2 cells – cell-based, resazurin fluorescence, 24 h, PK04 Diversity Set, profiling panel (AID 1172); settings: HepG2 viability, higher = more signal; also: test concentration not given here
# [12] = budding yeast growth changes without added modifier – OD600, strain BY4716, 24 h, basal condition, primary screen (AID 1173); settings: S. cerevisiae BY4716 growth, OD600, 24 h; higher = more signal, called active from +8 up or from −8 down
# [13] = viability profiling in MM1S myeloma cells – cell-based, resazurin fluorescence, basal, 24 h, PK04 Diversity Set, profiling panel (AID 1174); settings: higher = more signal, called active from +8 up or from −8 down; also: test concentration not given here
# [14] = molecular target: Dihydroorotate dehydrogenase (quinone), mitochondrial (Plasmodium falciparum (isolate 3D7)) (UniProt Q08210); assay: inhibition of P. falciparum DHODH – biochemical, C-terminal His tag, absorbance 600 nm, primary screen (AID 1175); settings: PfDHODH enzyme, DCIP absorbance 600 nm; higher = more signal, called active from +8 up or from −8 down;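 also: recombinant parasite enzyme with a five histidine tag at its C terminus; test concentration not given here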
# Dihydroorotate dehydrogenase (quinone), mitochondrial (Plasmodium falciparum (isolate 3D7)), sequence (Q08210 whole entry, looked up): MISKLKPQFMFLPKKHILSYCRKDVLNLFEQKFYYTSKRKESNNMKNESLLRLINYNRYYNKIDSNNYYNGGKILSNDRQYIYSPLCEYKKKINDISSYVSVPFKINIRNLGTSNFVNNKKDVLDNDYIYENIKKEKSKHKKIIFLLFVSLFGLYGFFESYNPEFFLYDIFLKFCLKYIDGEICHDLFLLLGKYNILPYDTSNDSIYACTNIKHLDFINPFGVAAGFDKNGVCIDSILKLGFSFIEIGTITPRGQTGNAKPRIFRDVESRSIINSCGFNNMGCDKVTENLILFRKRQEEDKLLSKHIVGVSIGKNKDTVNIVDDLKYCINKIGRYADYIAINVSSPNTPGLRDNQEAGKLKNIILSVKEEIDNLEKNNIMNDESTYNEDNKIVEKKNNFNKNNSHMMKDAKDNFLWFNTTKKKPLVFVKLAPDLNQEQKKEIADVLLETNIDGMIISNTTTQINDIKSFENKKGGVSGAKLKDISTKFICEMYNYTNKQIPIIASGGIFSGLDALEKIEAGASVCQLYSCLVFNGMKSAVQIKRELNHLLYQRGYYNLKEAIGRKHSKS
# [15] = inhibition of PAO1 biofilm formation – strain PAO1, LB-PBS medium, absorbance 600 nm, primary screen (AID 1176); also: test concentration not given here; settings: P. aeruginosa PAO1 growth/biofilm, A600, 12 h; higher = more signal
# [16] = growth modulation of vineyard yeast isolate – strain RM11-1a, OD600, basal, 24 h, primary screen (AID 1177);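 also: cultures grown under basal conditions with no added stressor; test concentration not given here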; settings: S. cerevisiae RM11-1a growth, OD600, 24 h; higher = more signal, called active from +8 up or from −8 down
# [17] = growth of efflux-deficient E. coli DRC39 – strain DRC39, OD650, 24 h, E. coli filamentation inducers, primary screen (AID 1178);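 also: growth measured as culture turbidity by optical density at 650 nm; test concentration not given here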; settings: E. coli DRC39 acrAB, higher = more signal, called active from +8 up or from −8 down
# [18] = growth of efflux-deficient E. coli DRC39 – strain DRC39, OD650, 48 h, E. coli filamentation inducers, primary screen (AID 1179);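 also: screen aims at cell division blockers that make cells filament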; settings: E. coli DRC39 delta-acrAB growth, higher = more signal, called active from +8 up or from −8 down
# [19] = viability profiling in RPMI8226 myeloma cells – cell-based, resazurin fluorescence, basal, 24 h, PK04 Diversity Set, profiling panel (AID 1180); settings: higher = more signal;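 also: RPMI8826 multiple myeloma cell line at 5000 cells per well; test concentration not given here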
# [20] = molecular target: E3 ubiquitin-protein ligase XIAP (Homo sapiens) (UniProt P98170); assay: small molecules binding XIAP protein – biophysical, small-molecule microarray, fluorescence 635 nm, primary screen (AID 1181); settings: higher = more signal;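 also: score merges 667 nm emission and signal to noise over triplicate slides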
# E3 ubiquitin-protein ligase XIAP (Homo sapiens), sequence (P98170 whole entry, looked up): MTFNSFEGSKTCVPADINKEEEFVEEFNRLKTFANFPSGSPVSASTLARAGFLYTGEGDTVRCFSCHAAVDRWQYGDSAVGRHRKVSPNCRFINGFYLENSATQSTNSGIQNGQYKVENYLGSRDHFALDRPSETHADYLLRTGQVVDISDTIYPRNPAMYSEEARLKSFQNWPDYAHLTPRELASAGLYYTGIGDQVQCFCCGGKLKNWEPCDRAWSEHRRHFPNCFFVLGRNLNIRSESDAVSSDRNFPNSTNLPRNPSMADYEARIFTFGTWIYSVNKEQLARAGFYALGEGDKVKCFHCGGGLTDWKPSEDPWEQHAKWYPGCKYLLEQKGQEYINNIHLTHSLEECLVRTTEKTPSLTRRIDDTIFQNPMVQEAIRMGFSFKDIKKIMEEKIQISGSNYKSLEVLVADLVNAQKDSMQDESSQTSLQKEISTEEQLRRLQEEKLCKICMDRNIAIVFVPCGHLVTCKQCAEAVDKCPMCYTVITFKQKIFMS
Compound,z-score [1],z-score [2],z-score [3],z-score [4],z-score [5],z-score [6],z-score [7],z-score [8],z-score [9],z-score [10],z-score [11],z-score [12],z-score [13],composite z-score [14],z-score [15],z-score [16],z-score [17],z-score [18],z-score [19],composite z-score [20]
O=C1CS(=O)(=O)C(c2cccc([N+](=O)[O-])c2)N1c1ccccc1 (stereo not given),1.02,0.116,1.46,0.637,1.22,1.24,-0.662 (inactive),-0.141,2.21,0.0249 (inactive),0.946,-1.3 (inactive),0.973 (inactive),-1.21 (inactive),0.627 (inactive),-0.818 (inactive),1.16 (inactive),1.21 (inactive),0.511,0.0055
CS(=O)(=O)CCOC(=O)C1=CC(c2ccc(CO)cc2)=CC(C2CC2)N(Cc2sc3ccccc3c2Cl)C=C1C(=O)OCCS(C)(=O)=O (stereo not given),-0.852,-0.716,0.0312,-3.29,-2.92,0.424,0.662 (inactive),-0.943,-1.87,-1.05 (inactive),0.315,-5.45 (inactive),-2.63 (inactive),-1.26 (inactive),-0.563 (inactive),0.272 (inactive),-3.53 (inactive),-2.01 (inactive),-1.85,0.0049
COc1ccc([Si](C)(C)[C@H]2[C@H](CC(=O)N(CCO)Cc3ccccc3)O[C@@]3(C(=O)N(C)c4c(Br)cc(C)cc43)[C@@H]2C)cc1,-3.51,-0.346,-4.11,-2.75,-4.66,-2.26,0.0268 (inactive),-1.07,-2.16,-1.02 (inactive),-1.86,-2.5 (inactive),-2.84 (inactive),-0.474 (inactive),1.94 (inactive),0.257 (inactive),1.32 (inactive),0.677 (inactive),-5.31,0.868
CCCCCCCCCC(O)C1C=CC2C(=O)N(c3ccccc3)C(=O)C2N1Nc1cc(OC)c(OC)c(OC)c1 (stereo not given),-1.07,0.614,-0.777,-3.83,-4.07,-0.0684,0.783 (inactive),-0.994,-1.21,-1.58 (inactive),-2.66,0.953 (inactive),-4.42 (inactive),-0.474 (inactive),0.711 (inactive),0.27 (inactive),-1.57 (inactive),-1.75 (inactive),-4.03,0.176
O=c1cccc(-c2ccc([N+](=O)[O-])cc2)o1,0.419,0.294,0.273,-0.369,-0.308,0.302,0.543 (inactive),0.379,-1.01,-0.0447 (inactive),0.269,-0.589 (inactive),0.697 (inactive),-0.371 (inactive),0.201 (inactive),-0.376 (inactive),-0.0154 (inactive),1.34 (inactive),-0.425,0.515
CN(C)C(=O)[C@@]1(Cc2ccccc2)N=C(c2ccc(OCCCO)cc2)O[C@H]1c1ccccc1,-0.518,0.208,0.64,-0.918,-3.24,0.285,0.708 (inactive),-0.0484,-0.303,1.18 (inactive),1.6,-1.92 (inactive),0.857 (inactive),-0.177 (inactive),-0.345 (inactive),0.319 (inactive),0.0862 (inactive),-0.146 (inactive),1.16,-0.205
COCCOC(=O)N1C(=O)[C@@]2(c3cc(C#CCNC(N)=O)ccc31)[C@H](C(N)=O)[C@H]1C(=O)O[C@H](c3ccccc3)[C@H](c3ccccc3)N1[C@@H]2c1ccccc1OCCO,0.533,0.0371,-0.362,-1.24,0.458,-2.02,-0.278 (inactive),-0.159,0.244,0.291 (inactive),-0.281,0.407 (inactive),-0.126 (inactive),-0.235 (inactive),0.986 (inactive),1.59 (inactive),-0.0653 (inactive),-0.0752 (inactive),-0.0771,-0.135
COC(=O)[C@@]1(Cc2ccc(F)cc2)[C@H]2c3cc(C(=O)N(C)C)n(CCc4ccc(OC)c(Br)c4)c3C[C@H]2CN1C(=O)c1ccccc1,-2.25,0.0834,-1.42,-3.29,-4.63,-1.68,-0.662 (inactive),-0.812,-2.89,-2.93 (inactive),-1.73,0.233 (inactive),-8.44 (active),-3.85 (inactive),2.7 (inactive),0.399 (inactive),-0.893 (inactive),-1.49 (inactive),-5.69,-0.337
CCCCC(O)C1C=CC2C(=O)N(C)C(=O)C2N1N(c1ccccc1)c1ccccc1 (stereo not given),-0.646,-1.68,0.821,-0.769,-0.938,-1.19,-1.3 (inactive),-0.198,-0.497,-0.7 (inactive),-0.682,0.512 (inactive),-1.65 (inactive),-0.226 (inactive),1.26 (inactive),0.46 (inactive),-0.447 (inactive),-0.251 (inactive),-1.05,0.001
